Records with an inconclusive call do not appear. Calls of active or inactive are those of the source. Unless noted, calls follow the shape of the dose curve; as a rule, active = well fitted curve in the direction sought with a large enough effect in the repeat runs; inconclusive = weak or mixed curves; inactive = no such curve, though single readings can be large; an effect the other way counts as inactive or inconclusive.

A short description of experiment [1]: qHTS assay to identify small molecule antagonists of the estrogen related receptor (ERR) signaling pathway - cell viability counter screen (AID 1224818).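 Also: series mostly up to about 46 µM; viability measured after 17.5 h of compound exposure.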 An outline of the steps: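 After a 6 h pre-incubation, ERR cells were dosed by pin tool with compounds, positive/negative controls or DMSO alone. Following 17.5 h at 37 C and 30 min with CellTiter-Fluor, fluorescence was recorded.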

A short description of experiment [2]: qHTS assay to identify small molecule antagonists of the estrogen related receptor (ERR) signaling pathway (AID 1224819; also: nearly all actives have a fitted effect of over 50% in size; also: potency is read from the fitted curve at half-maximal effect). An outline of the steps:
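Luminescence readout (One-Glo, 30 min, RT) of ERR cell line after 18 h compound exposure at 37 C; cells seeded 2,000/well, pre-incubated 6 h, compounds pinned from DMSO stocks.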
On the technique in general: In qHTS, concentration-response curves come from the screen itself.

Experiment [3] can be described thus: qHTS assay to identify small molecule agonists of the estrogen related receptor (ERR) signaling pathway (AID 1224820). The procedure, abridged:
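ERR reporter cell line (from NTP), 2,000 cells/well, incubated 6 h before compound addition, then 18 h at 37 C. Luminescence measured 30 min after One-Glo reagent at room temperature.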

Experiment [4] relates to estrogen-related receptor alpha (ERRalpha) with PGC-1alpha coactivator, human. The experiment is described as follows: qHTS assay to identify small molecule antagonists of the estrogen related receptor signaling pathway with the pleiotropic PPARgamma coactivator (PGC) (AID 1224821; calls by dose curve; also: nearly all actives have a fitted effect of over 50% in size; also: potency is read from the fitted curve at half-maximal effect). The procedure, abridged: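 PGC/ERR reporter cell line, plated 6 h before compound addition, then exposed 18 h at 37 °C. Luciferase activity read by luminescence 30 min after One-Glo addition; decrease indicates antagonism.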

Experiment [5] in a line: qHTS assay to identify small molecule antagonists of the estrogen related receptor signaling pathway with the pleiotropic PPARgamma coactivator (PGC) cell viability counter screen (AID 1224822; also: series mostly up to about 46 µM). An outline of the steps: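 PGC/ERR cells were plated at 2,000 per well and allowed 6 h to settle before compound addition. Following 17.5 h at 37 C, CellTiter-Fluor reagent was added and fluorescence was read 30 min later.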

The nature of experiment [6]: qHTS assay to identify small molecule agonists of the estrogen related receptor signaling pathway with the pleiotropic PPARgamma coactivator (PGC) (AID 1224823). Also: potency is read from the fitted curve at half-maximal effect. An outline of the steps:
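PGC/ERR reporter cells seeded 6 h, then exposed to compounds (23 nL in DMSO) for 18 h at 37 C. One-Glo luciferase luminescence read after 30 min at room temperature.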

For `N[C@@H](CC(=O)O)C(=O)O`, the Potency entry in experiment [1], in experiment [2], in experiment [3], in experiment [4], in experiment [5] and in experiment [6] was “inactive” throughout.
In the case of `O=S(=O)(c1cccc2c(I)cccc12)N1CCCNCC1`, the Potency entry in experiment [1], in experiment [2], in experiment [3], in experiment [4], in experiment [5] and in experiment [6] was “inactive” throughout.
Turning to `CC(C)Cc1ccc([C@H](C)C(=O)O)cc1`, the Potency entry in experiment [1], in experiment [2], in experiment [3], in experiment [4], in experiment [5] and in experiment [6] was “inactive” in each case.
In the case of `O=C(O)Cc1c[nH]c2ccc(O)cc12`, the Potency result in experiment [1], in experiment [2], in experiment [3], in experiment [4], in experiment [5] and in experiment [6] was “inactive” in each case.
In the case of `COc1cc(CC(=O)O)ccc1O`, the Potency result in experiment [1], in experiment [2], in experiment [3], in experiment [4], in experiment [5] and in experiment [6] was “inactive” in each case.
As to `CC(=O)O[C@H]1CC2(C)[C@@H](C[C@@H](O)[C@H]3[C@@]4(C)CC[C@@H](O)[C@@H](C)[C@@H]4CC[C@@]32C)C1=C(CCC=C(C)C)C(=O)O` (stereo not given in full), the Potency entry in experiment [1], in experiment [2], in experiment [3], in experiment [4], in experiment [5] and in experiment [6] was “inactive” each time.
`O=C(O)C1=CCNCC1`: the Potency result in experiment [1], in experiment [2], in experiment [3], in experiment [4], in experiment [5] and in experiment [6] was “inactive” throughout.
Regarding `COC(=O)[C@H]1[C@H]2C[C@H]3c4[nH]c5ccccc5c4CCN3C[C@H]2CC[C@@H]1O`, the Potency result in experiment [1], in experiment [2], in experiment [3], in experiment [4], in experiment [5] and in experiment [6] was “inactive” throughout.
With `O=c1c(O)c(-c2cc(O)c(O)c(O)c2)oc2cc(O)cc(O)c12`, the Potency result in experiment [1], in experiment [2], in experiment [3], in experiment [4], in experiment [5] and in experiment [6] was “inactive” each time.
With `CCCCCCCCCCCCCCSCC(=O)O`, the Potency entry in experiment [1], in experiment [2], in experiment [3], in experiment [4], in experiment [5] and in experiment [6] was “inactive” each time.
For the compound `CC1CCN=C(N)S1` (stereo not given), the Potency entry in experiment [1], in experiment [2], in experiment [3], in experiment [4], in experiment [5] and in experiment [6] was “inactive” throughout.
As for `CCCCCCCCc1ccc(-c2ccc(C(=O)O)cc2)cc1`, the Potency entry in experiment [1], in experiment [2], in experiment [3], in experiment [4], in experiment [5] and in experiment [6] was “inactive” in each case.
Turning to `OC[C@H]1O[C@@H](n2cnc3c(NC4CCCC4)ncnc32)[C@H](O)C1O` (stereo not given in full), the Potency result in experiment [1], in experiment [2], in experiment [3], in experiment [4] and in experiment [5] was “inactive” each time. For the same compound, the Potency in experiment [6] is 3.1 µM (active).
With `C[C@@H](c1ncncc1F)[C@](O)(Cn1cncn1)c1ccc(F)cc1F`, the Potency result in experiment [1], in experiment [2], in experiment [3], in experiment [4], in experiment [5] and in experiment [6] was “inactive” each time.
On to `CN1CCc2cc(Cl)c(O)cc2[C@@H](c2ccccc2)C1`, for which the Potency result in experiment [1], in experiment [2], in experiment [3], in experiment [4], in experiment [5] and in experiment [6] was “inactive” each time.
Turning to `NCCC1CCCC(CCN)N1` (stereo not given), the Potency result in experiment [1], in experiment [2], in experiment [3], in experiment [4], in experiment [5] and in experiment [6] was “inactive” each time.
Turning to `CC(C)C[C@H](NC(=O)[C@H](O)[C@H](N)Cc1ccccc1)C(=O)O`, the Potency entry in experiment [1], in experiment [2], in experiment [3], in experiment [4], in experiment [5] and in experiment [6] was “inactive” each time.
In the case of `N[C@@H](CCC(=O)N[C@H](CSN=O)C(=O)NCC(=O)O)C(=O)O`, the Potency result in experiment [1], in experiment [2], in experiment [3], in experiment [4], in experiment [5] and in experiment [6] was “inactive” each time.
Regarding `NC(=O)c1ccc2[nH]ccc2c1`, the Potency entry in experiment [1], in experiment [2], in experiment [3], in experiment [4], in experiment [5] and in experiment [6] was “inactive” each time.
As to `CCC(NC(C)C)C(O)c1ccc(O)c(O)c1` (stereo not given), the Potency result in experiment [1], in experiment [2], in experiment [3], in experiment [4], in experiment [5] and in experiment [6] was “inactive” throughout.
For the compound `CC(C)C[C@H](NC(=O)C1OC1C(=O)O)C(=O)NCCCCN=C(N)N` (stereo not given in full), the Potency result in experiment [1], in experiment [2], in experiment [3], in experiment [4], in experiment [5] and in experiment [6] was “inactive” each time.
As for `CNCCC(Oc1ccccc1C)c1ccccc1` (stereo not given), the Potency entry in experiment [1], in experiment [2], in experiment [3], in experiment [4], in experiment [5] and in experiment [6] was “inactive” in each case.
On to `NC(=O)CNCCC(c1ccccc1)c1ccccc1`, for which the Potency result in experiment [1], in experiment [2], in experiment [3], in experiment [4], in experiment [5] and in experiment [6] was “inactive” throughout.
For the compound `O=C(O)C1=CCCN(CCON=C(c2ccccc2)c2ccccc2)C1`, the Potency entry in experiment [1], in experiment [2], in experiment [3], in experiment [4], in experiment [5] and in experiment [6] was “inactive” each time.
For `CC(=O)NNC(=O)N1Cc2ccccc2Oc2ccc(Cl)cc21`, the Potency result in experiment [1], in experiment [2], in experiment [3], in experiment [4], in experiment [5] and in experiment [6] was “inactive” throughout.
Turning to `N#CC(C#N)=C(N)/C(C#N)=C/c1ccc(O)cc1`, the Potency entry in experiment [1], in experiment [2], in experiment [3], in experiment [4], in experiment [5] and in experiment [6] was “inactive” in each case.
Turning to `O=[N+]([O-])c1cccc2c(Br)[nH]nc12`, the Potency entry in experiment [1], in experiment [2], in experiment [3], in experiment [4], in experiment [5] and in experiment [6] was “inactive” throughout.
In the case of `CNc1cc(NS(=O)(=O)c2ccc(N)cc2)nc(NC)n1`, the Potency entry in experiment [1], in experiment [2], in experiment [3], in experiment [4], in experiment [5] and in experiment [6] was “inactive” throughout.
Take `CC1(C)CCC=[N+]1[O-]`: the Potency result in experiment [1], in experiment [2], in experiment [3], in experiment [4], in experiment [5] and in experiment [6] was “inactive” throughout.
`Brc1c(Br)c(Br)c2n[nH]nc2c1Br`: the Potency entry in experiment [1], in experiment [3], in experiment [5] and in experiment [6] was “inactive” each time. Moreover, the Potency in experiment [2] is 22 µM (active); in experiment [4], 21.1 µM (active).
